Our source for the growth values is PubChem BioAssay (NCI).

Molecules are shown by their SMILES. The panel holds about 83,000 compounds, 20% with a hit somewhere; the sample as a whole holds those more often.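 Interpretation: 100, growth as untreated; towards 0, rising growth inhibition; 0, no net growth; 0 to -100, cell death. Compounds scoring below 10 were considered active.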 Unmarked numbers belong to inactive results. The source made the active and inactive calls.

The test deals with MDA-MB-468 breast. The experiment in a line: NCI-60 one-dose screen, 48 h (100 = growth as untreated, 0 = no growth, -100 = all killed). Particulars: 10 µM unless noted.
As for `CC1=CC(c2ccco2)=C2C(N)=NNC2N1` (stereo not given), the growth is 104%. On to `O=C(Nc1ccccc1)c1sc(-c2ccccc2)cc1O`, for which the growth was 107%. Regarding `COc1cc(C2CC(=O)c3ccccc3N2)cc(OC)c1OC` (stereo not given), the growth was 90.5%. On to `COC1OCC(O)C(O)C1O` (stereo not given), for which the growth is 100%. Turning to `c1ccc(OCc2nnc(-c3ccc(Oc4ccccc4)cc3)o2)cc1`, the growth was 111%. On to `O=C(N/N=C/c1cc([N+](=O)[O-])ccc1O)c1cccc2ccccc12`, for which the growth is -8.62% (active).

For `Cc1ccc(C(O)C2CC2)cc1` (stereo not given), the growth was 103%. On to `COc1ccc(C(=O)/C=C/c2ccccn2)c(O)c1`, for which the growth was 57.1%. `N#Cc1c(Nc2ccc(N3CCOCC3)cc2)nc(SCC(=O)c2ccc(Br)cc2)nc1-c1ccccc1`: the growth was 113%. `O=[N+]([O-])c1cccc(N=Nc2ccc(O)cc2O)c1`: the growth is 69.6%. As for `COc1cnc2c(c1)C(=O)c1c-2n(CCCNC2=NCCS2)c(=O)c2cc(F)ccc12`, the growth is -17.6% (active). Take `O=C1/C(=C/c2cccc3cnccc23)Cc2cc(F)ccc21`: the growth is 65.2%. For `O=C(CCC(=O)N(CCO)CCO)N(CCO)CCO`, the growth was 110%. As for `CC1=C2CC/C(C)=C/CC[C@]3(C)O[C@H]3CC/C(C)=C/[C@H]2OC1`, the growth was 98.6%. As for `[N-]=[N+]=NCc1ncc(-c2ccc(C(F)(F)F)cc2)c(NC2CCCCCC2)n1`, the growth was 103% [50 µM]. For the molecule `O=C(NCCN1CCOCC1)OCc1ccc2c(Cl)cc(Cl)c(O)c2n1`, the growth was 81.6%. Take `COc1cc(/C=C2\CN(C)C/C(=C\c3cc(CN4CCOCC4)c(O)c(OC)c3)C2=O)cc(CN2CCOCC2)c1O`: the growth is 38.8%. Take `COc1ccc(/C=C2\C(=O)N=C3N2NC(c2cc(Br)ccc2O)C=C(C)N3c2ccccc2)cc1` (stereo not given): the growth was 90.7%. For the molecule `O=C(CCCCC(=O)N/N=C\c1ccccc1O)N/N=C\c1ccccc1O`, the growth was 22.4%. As to `COc1cc(OC)c(C2SCC(=O)N2Nc2ncnc3ccccc23)cc1OC` (stereo not given), the growth was 111%. On to `CCN(CC)CCOC(=O)Nc1ccccc1Cl`, for which the growth is 104%. As to `Cc1cc(Cl)nc(NCc2cc(Nc3ccnc4cc(Cl)ccc34)ccc2F)n1`, the growth is 11.4%. As for `CC1(C)CN(Cc2ccccc2)CCN1Cc1ccccc1`, the growth is 106%. In the case of `C=C(C=O)[C@@H]1CC[C@]2(C)[C@H](CC=C3[C@H]4[C@@H](C)[C@H](C)CC[C@]4(C(=O)OC)CC[C@]32C)[C@@]1(C)CCC#N` it was -18.1% (active); in that of `O=C(Nc1ncc(Cc2ccccc2)s1)c1sc2ccccc2c1Cl`, 7.07% (active); in that of `COC(=O)[C@]12CC[C@@H](C)[C@H](C)[C@@H]1C1=CC[C@@H]3[C@@]4(C)C[C@@H](OC(=O)c5ccco5)[C@H](O)[C@@](C)(CO)[C@@H]4[C@H](O)C[C@@]3(C)[C@]1(C)CC2`, -89.1% (active). Take `C#C[C@@]1(O)[C@@H](CO)O[C@@H](n2cc(C(F)(F)F)c3c(N)ncnc32)[C@@H]1O`: the growth was -56.3% (active). `COCCn1cc(-c2csc(-c3c[nH]c4ccc(Br)cc34)n2)c2cccnc21`: the growth is 0.403% (active).

As to `COc1ccc(-c2cc(-c3ccc(Nc4ccnc5cc(Cl)ccc45)cc3)nc(N3CCOCC3)n2)cc1`, the growth is 42.1%.

For `Cc1ccc(NC(=O)/C=C/c2ccccc2)c(C(N)=O)c1`, the growth was 22.5%.

Regarding `Nc1c(C(=O)c2ccccc2)sc2nc(-c3cccs3)cc(-c3cccs3)c12`, the growth was 30.8%. Turning to `COC(=O)[C@@]1(C)CC[C@]2(C)CC[C@]3(C)C(=CC(=O)[C@@H]4[C@@]5(C)Cc6c(n(CC#CCN7CCN(C)CC7)c7ccccc67)C(C)(C)[C@@H]5CC[C@]43C)[C@@H]2C1`, the growth is 69.1%. Consider `CCN1C(=O)/C(=C/C(=O)OC)S/C1=N\NC(=O)c1cc2ccc1/C=C\c1ccc(cc1)/C=C\2`, for which the growth was 87.3%. In the case of `CCCCCC/C=C\CCCCCCCCOc1ccc(CCOP(=O)(O)OCC[N+](C)(C)C)cc1`, the growth was 85.5%. `C(=C\c1n(Cc2ccc3ccccc3c2)c(-c2ccccc2)c(-c2ccccc2)[n+]1Cc1ccc2ccccc2c1)/c1ccccc1`: the growth is -70.8% (active). In the case of `O=C(NCc1ccc(Cl)cc1Cl)C1CCC(=O)N1c1cccs1` (stereo not given) it was 115%; in that of `COc1ccc(/C=C2\COc3ccc(O)cc3C2=O)cc1OC`, 103%; in that of `COc1cnc2c(c1)C(=O)c1c-2n(CCCn2ccnc2)c(=O)c2cc(F)ccc12`, -35.7% (active). Under `C[C@@H]1N=C(c2ccc3ccccc3n2)Nc2nc3ccccn3c2C1=O` stands 107%; under `O=c1[nH]c(N2CCC(Cc3ccccc3)CC2)nc2sc3c(c12)CCCC3`, 104%.
